Consider 40 compounds from PubChem BioAssay (Tox21).

Values without a mark were called inactive. Activity calls are given as the source filed them. The call rests on the fitted dose curve.
On the % scale 0 is the no-effect control and ±100 the full control effect; potency means the concentration at half of the fitted maximal effect.

Sequence of Gonadotropin-releasing hormone receptor (Homo sapiens) (P30968 whole entry, looked up): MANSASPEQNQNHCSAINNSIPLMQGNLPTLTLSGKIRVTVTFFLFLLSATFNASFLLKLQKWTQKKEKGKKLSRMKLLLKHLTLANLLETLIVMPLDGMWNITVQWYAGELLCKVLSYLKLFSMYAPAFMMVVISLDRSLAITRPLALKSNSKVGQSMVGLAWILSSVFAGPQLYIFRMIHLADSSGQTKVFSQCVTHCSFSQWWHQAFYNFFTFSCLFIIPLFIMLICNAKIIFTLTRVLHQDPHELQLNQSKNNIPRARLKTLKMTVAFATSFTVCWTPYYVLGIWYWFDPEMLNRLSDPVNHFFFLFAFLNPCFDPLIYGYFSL

The target of the test is Gonadotropin-releasing hormone receptor (Homo sapiens) (UniProt P30968). The experiment in a line: Human gonadotropin-releasing hormone receptor (GnRHR) small molecule agonists, calcium flux assay in GnRHR-HEK293 cells (AID 1920063). Further: nearly all actives have a fitted effect of over 35% in size. To be noted: calcium flux fluorescence, agonist mode; series mostly up to 57.6 µM; activity change: at the top concentration. The method in brief:
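HEK293 cells stably expressing human GnRHR were plated 18 h at 37 °C, loaded with calcium dye 1 h at 37 °C, then given compound in agonist mode; fluorescence (Ex/Em 480/540) read kinetically for 3 min at 1 s intervals.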
A general note: A change in cytosolic calcium serves as a functional read-out for many receptors and channels.
As for `CCCC1CCC(=O)O1` (stereo not given), the “activity change” value was -1.85%.

On to `CCN(CC)c1ccc2c(-c3ccc(S(=O)(=O)O)cc3S(=O)(=O)[O-])c3ccc(=[N+](CC)CC)cc-3oc2c1`, for which the Potency was 45.1 µM (active).

For the compound `COc1ccc(/C=C/S(=O)(=O)NC(=O)c2ccc(C)cc2Cl)cc1`, the “activity change” value was -0.673%.

Take `N[C@@H](Cc1cc(I)c(O)c(I)c1)C(=O)O`: the “activity change” value was -1.3% [at 26.4 µM, active compounds read high].

With `C=CC(=O)OCC(Br)CBr` (stereo not given), the “activity change” value was 0.428%.

With `O=C1CCC(C2CCCCC2)CC1`, the “activity change” value is 5.91%.

For the compound `COc1ccc(C(=O)N2CCN(CC(=O)N3CCOCC3)CC2)cc1`, the “activity change” value was 0.954% [at 26.4 µM, active compounds read high].

`COCCC(=O)OC`: the “activity change” value was 1.33%.

Regarding `Cc1nc2ccc(Cl)cc2[nH]1`, the “activity change” value is -1.96%.

`CC(C)(C)C(=O)C(=O)O`: the “activity change” value was 0.729%.

In the case of `COc1cccc(O)c1O`, the “activity change” value was 0.101%.

`N=C1C=CC(=C(c2ccc(N)cc2)c2ccc(N)cc2)C=C1`: the “activity change” value was 8.87%.

Take `O=C1c2ccccc2C(=O)C1c1ccc2ccccc2n1`: the “activity change” value was 1.3% [at 26.4 µM, active compounds read high].

On to `CN1CCN(C2=Nc3cc(F)ccc3Cc3ccccc32)CC1`, for which the “activity change” value was 0.923% [at 26.4 µM, active compounds read high].

Regarding `CC1=NN(c2ccc(C(=O)O)cc2)C(=O)C1`, the “activity change” value was -0.0428%.

As for `Oc1ccc(Oc2ccccc2)cc1`, the “activity change” value was 6.19%.

On to `CC(C)(O)CCCC1=CCC(C=O)CC1` (stereo not given), for which the “activity change” value was 0.039%.

In the case of `NS(=O)(=O)Cc1noc2ccccc12`, the “activity change” value was 1.28% [at 26.4 µM, active compounds read high].

As for `COc1ccc(C(=O)c2ccc(OC)cc2O)c(O)c1`, the “activity change” value was 1.27%.

Turning to `Fc1ccc([C@@H]2CCNC[C@H]2COc2ccc3c(c2)OCO3)cc1`, the “activity change” value is 3.69% [at 26.4 µM, active compounds read high].

For `CCOC(=O)O[C@H](C)OC(=O)c1ccc2c(c1)cc(C(=O)NC1CCN(C(C)C)CC1)n2Cc1cc(-c2ccc(Cl)s2)on1`, the “activity change” value was 0.0515%.

Turning to `CC1=C(/C=C/C(C)=C\C=C\C(C)=C\C(=O)O)C(C)(C)CCC1`, the “activity change” value was -0.494%.

`Cc1cccc(N(C)C(=S)Oc2ccc3c(c2)CCC3)c1`: the “activity change” value is -0.134% [at 26.4 µM, active compounds read high].

As to `CCCC(=O)OCCC(C)C`, the “activity change” value is -0.275%.

Regarding `COc1ccccc1NC(=O)c1cc2ccccc2cc1O`, the “activity change” value was 8.49%.

`O=C(CCBr)N1CCN(C(=O)CCBr)CC1`: the “activity change” value is -0.83% [at 26.4 µM, active compounds read high].

Consider `CN(C)CCC=C1c2ccccc2C=Cc2ccccc21`, for which the “activity change” value was 7.54% [at 26.4 µM, active compounds read high].

On to `O=C(O)c1cccc(Oc2ccccc2)c1`, for which the “activity change” value was -1.01%.

For `COc1ccc([C@@H]2Sc3ccccc3NC(=O)[C@@H]2O)cc1`, the “activity change” value was -1.17% [at 26.4 µM, active compounds read high].

As for `Oc1ccc(C2CNCCc3c2cc(O)c(O)c3Cl)cc1` (stereo not given), the “activity change” value was -2.18% [at 26.4 µM, active compounds read high].

Turning to `CC(c1cc(C(C)(C)C)cc(C(C)(C)C)c1O)c1cc(C(C)(C)C)cc(C(C)(C)C)c1O`, the “activity change” value is -0.45%.

Take `Nc1ccc(S(=O)(=O)NCc2ccccc2)cc1`: the “activity change” value is 0.652% [at 26.4 µM, active compounds read high].

As to `Nc1[nH]c(=O)ncc1F`, the “activity change” value was 1.01% [at 26.4 µM, active compounds read high].

Turning to `O=Cc1ccccc1[N+](=O)[O-]`, the “activity change” value was -0.838%.

For `CCC1CCC(CCC(=O)O)C1` (stereo not given), the “activity change” value is -1.89%.

With `CCCCCCCCCCCCCCCCCC(=O)OCCCCCCCCCCCCCC(C)C`, the “activity change” value was 1.51%.

Consider `CCCCCCCCCCCCCCCCCl`, for which the activity change was 0.762% [at 11.8 µM, active compounds read high].

Take `CCCOC(=O)c1ccc(O)cc1`: the “activity change” value is -3.09%.

As for `CC1COc2c(N3CCN(C)CC3)c(F)cc3c(=O)c(C(=O)O)cn1c23` (stereo not given), the “activity change” value is -2.09% [at 26.4 µM, active compounds read high].

With `CCCCS`, the “activity change” value was 1.3%.
